According to PubChem BioAssay (NCI):
Compounds without any hit were thinned out: in the full panel of roughly 79,000, 15% have a hit. Cut-off read from the data, not from the text of the source: active = growth inhibition above about 70%; inactive = the rest.

Key:
[1] = NCI Yeast Anticancer Drug Screen. Data for the rad50 strain (AID 155);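 note: 0% = growth of vehicle-only cultures of the same strain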; conditions: S. cerevisiae rad50 strain growth inhibition; at 50.0 µM; hits give high values
Method in brief: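 Inhibition values express reduced yeast growth in compound-treated cultures relative to vehicle-treated controls.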

[2] = NCI Yeast Anticancer Drug Screen. Data for the mec2-1 strain (AID 157); conditions: S. cerevisiae mec2-1 strain, at 50.0 µM, hits give high values
Method in brief: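 Mutant yeast (mec2-1) grown with compound; growth inhibition relative to vehicle control reported.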

[3] = NCI Yeast Anticancer Drug Screen. Data for the sgs1 mgt1 strain (AID 161);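 note: 0% = growth of cultures given vehicle only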; conditions: S. cerevisiae sgs1 mgt1 strain, at 50.0 µM, hits give high values
Method in brief: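 Yeast cells carrying a defined DNA-repair defect were exposed to test compounds. Growth inhibition was measured relative to vehicle-treated controls.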

[4] = NCI Yeast Anticancer Drug Screen. Data for the cln2 rad14 strain (AID 165);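 note: 0% = growth equal to vehicle treated cultures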; conditions: S. cerevisiae cln2 rad14 strain, at 50.0 µM, hits give high values
Method in brief: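 Readout is yeast growth inhibition versus vehicle-treated controls, using a strain with cln2 and rad14 alterations exposed to compound.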

[5] = NCI Yeast Anticancer Drug Screen. Data for the bub3 strain (AID 167); conditions: S. cerevisiae bub3 mutant strain, at 50.0 µM, hits give high values
Method in brief: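 Steps: expose the mutant yeast strain to compound; grow alongside vehicle-treated cultures; measure growth; express inhibition against the vehicle cultures.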

[6] = NCI Yeast Anticancer Drug Screen. Data for the mlh1 rad18 strain (AID 175); conditions: S. cerevisiae mlh1 rad18 strain growth inhibition; at 50.0 µM; hits give high values
Method in brief: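 Genetically defined yeast (DNA repair-deficient) exposed to compounds; growth inhibition determined relative to vehicle.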

Measured: growth inhibition

CCc1cccc(Nc2ccccc2C(=O)O)c1
inactive: [1] 42% | [2] 25.2% | [3] 29.8% | [4] -26.6% | [5] -2.05% | [6] -2.2%

CCCCNC(=O)CSc1cc(Cl)c(Cl)cc1Cl
inactive: [1] 15.2% | [2] 9.1% | [3] 16.6% | [4] 19.1% | [5] 25.6% | [6] 13.2%

C=C(C)c1ccc(F)cc1
inactive: [1] 3.9% | [2] -7.5% | [3] -1.65% | [4] 4.2% | [5] -2.05% | [6] 0.55%

Nc1ccc(N)c(Cl)c1
inactive: [1] -19.4% | [2] -15.8% | [3] -19.8% | [4] 14.7% | [5] -7.3% | [6] -2.85%

CCOC(C)(OCC)c1ccccc1
inactive: [1] -9.15% | [2] 20.6% | [3] -2.1% | [4] 23.5% | [5] 8.55% | [6] 29.4%

CCOC(=O)C(C(C)=O)C(c1ccc(OCc2ccccc2)c(C)c1)C(C(C)=O)C(=O)OCC (stereo unspecified)
inactive: [1] 14.7% | [2] 3.9% | [3] 25.9% | [4] 27.1% | [5] 8.55% | [6] 19.9%

CNC(=O)Nc1ccc(C(=O)O)cc1
inactive: [1] 9.2% | [2] 4.35% | [3] 5.35% | [4] -38.1% | [5] 9.8% | [6] 5.2%

COc1ccccc1NC(=O)Oc1ccc(C#N)cc1
inactive: [1] 7.2% | [2] -14.5% | [3] 15% | [4] -1.8% | [5] 9.75% | [6] 0.4%

N#CN=C(N)NC(=O)/C=C/C=C/c1ccc(Cl)cc1
inactive: [1] 5.8% | [2] 16.8% | [3] 0.8% | [4] 9.8% | [5] 38% | [6] 24.8%

CC(C)(C)c1ccccc1OC(=O)Nc1ccc(F)cc1
inactive: [1] 3.65% | [2] 7.1% | [3] 7.4% | [4] -14.2% | [5] 19.1% | [6] -3.7%

CC(=O)CC1CCCCCC1
inactive: [1] 4.3% | [2] 4.3% | [3] 0.45% | [4] -11.3% | [5] 2.1% | [6] 6.3%

CCCCCC(=O)/C=C/Sc1n[nH]c(=O)[nH]c1=O
inactive: [1] 60.5% | [2] 41.1% | [3] 64.2% | [4] 27.9% | [5] 55% | [6] 62.1%

Clc1ccccc1C1N2CCCCC2[C@@H]2c3[nH]c4ccccc4c3CCN12 (stereo partly specified)
inactive: [1] -14.8% | [2] -1.35% | [3] 9.25% | [4] 9.25% | [5] 12.6% | [6] 2.4%

O=C1OC(c2ccc([N+](=O)[O-])cc2)=N/C1=C\c1ccc(Cl)c(Cl)c1
inactive: [1] 31.9% | [2] 21.8% | [3] 43.6% | [4] 28.1% | [5] 25.2% | [6] 46.2%

CNC(=O)c1ccccc1Cl
inactive: [1] -0.55% | [2] 6.9% | [3] 10.8% | [4] 4.65% | [5] 3.9% | [6] 19.2%

COc1ccc2nc(-c3ccc(F)cc3)cc(C(=O)O)c2c1
inactive: [1] -4.6% | [2] -14.7% | [3] 9.75% | [4] 16.9% | [5] 10.2% | [6] 17.1%

COC(=O)c1ccccc1C1CN=NC12Cc1c(C)cccc1C2=O (stereo unspecified)
inactive: [1] -2.25% | [2] 6% | [3] -5% | [4] -7.1% | [5] 13.8% | [6] -13.7%

CN(C)c1cc2ccccc2oc1=O
inactive: [1] 5.3% | [2] -0.75% | [3] -2% | [4] -5.75% | [5] 9% | [6] 6.45%

COC(=O)C(Cc1c[nH]c2ccccc12)NP(=O)(O)OCC1OC(n2cc(Br)c(=O)[nH]c2=O)CC1O (stereo unspecified)
inactive: [1] -34.8% | [2] -15.4% | [3] -9.25% | [4] -12% | [5] -16.3% | [6] -10.1%

CN(c1ccc(Cl)cc1)S(=O)(=O)c1ccc([N+](=O)[O-])cc1
inactive: [1] -13.2% | [2] -23.5% | [3] 23.4% | [4] 32.4% | [5] 38% | [6] -5.9%

O=C(O)CNC(CO)(CO)CO
inactive: [1] -55% | [2] -60.8% | [3] -36% | [4] -19.8% | [5] -10.8% | [6] -43%
